In PubChem BioAssay (EPA / NIEHS) one finds outcome data, which are given here for 40 compounds.

Activity calls are given as the source filed them. Rule for the calls: active = hit-call score of the fitted dose curve at least 0.9, where 1 is the maximum; inactive = score below 0.9.

The experiment in a line: ATG_M_61_CIS: Attagene CIS-FACTORIAL HepG2 Assay for M61 Transcription Factor (Internal Marker) (AID 2282937). Conditions: HepG2 Attagene CIS-FACTORIAL M61 internal marker reporter; actives raise or lower the signal. How it is done:
ATG_CIS is a cell-based, multiplexed-readout assay that uses HepG2, a human liver cell line, with measurements taken at 24 hours after chemical dosing in a 24-well plate.ATG_M_61_CIS is one of 52 assay component(s) measured or calculated from the ATG_CIS assay. It is designed to make measurements of mRNA induction, a form of inducible reporter, as detected with fluorescence intensity signals by Reverse transcription polymerase chain reaction (RT-PCR) and Capillary electrophoresis technology.Data from the assay component ATG_M_61_CIS was analyzed into 1 assay endpoint. This assay endpoint, ATG_M_61_CIS, was analyzed with bidirectional fitting relative to DMSO as the negative control and baseline of activity. Using a type of inducible reporter, measures of mRNA for gain or loss-of-signal activity can be used to understand the background control at the transcription factor-level as they relate to the gene . Furthermore, this assay endpoint can be referred to as a secondary readout, because this assay has produced multiple assay endpoints where this one serves a background control function. To generalize the intended target to other relatable targets, this assay endpoint is annotated to the background measurement intended target family, where the subfamily is internal marker.
Human liver HepG2 cells are transiently transfected with multiple reporter transcription units (MRTUs) in 6-well plates using FuGene 6 reagent (Roche; 3 ml FuGene/1 mg DNA). The MRTU constructs are regulated by a cis-regulating element (promoter). […] A major difference between the CIS and TRANS system is that in CIS activities of endogenous TFs are measured, whereas the TRANS assay evaluates changes in activities of exogenous, chimeric NR-Gal4 proteins. […] At the end of 24 hour incubation, total RNA was isolated using TriZol reagent (Invitrogen). The isolated RNA is then reverse-transcribed using oligo(dT) primer and Mo-MLV reverse transcriptase (Invitrogen) with DNAse I (Ambion) treatment for 30 min. The one-tenth of the produced cDNA was amplified by PCR using Taq DNA polymerase (Invitrogen) and two reporter sequence-specific primers. The PCR products were fluorescently labeled by primer extension with 6-arboxyfluorescein (6-FAM) 5'-labeled reporter sequence-specific primer (2 min at 95 C, 20 s at 68 C and 10 min at 72 C) and these products were digested with 5U of HpaI (New England Biolabs) for 2h at 37 C. The fragments were purified using Qiaquick PCR columns (Qiagen), analyzed on an ABI 3130xL genetic analyzer (Applied Biosystems) with peak positions identified by using a set of X-rhodamine (ROX)-labeled MapMarker1000 molecular weight standards (BioVentures). The raw capillary electrophoresis data was processed using Attagraph software (Attagene).
In the case of `CCCCC1(COC(=O)CCC(=O)O)C(=O)N(c2ccccc2)N(c2ccccc2)C1=O`, the outcome was inactive.

For `CCOc1ccc(NC(=O)CC(C)=O)cc1`, the compound was classed as inactive.

Consider `CN(C)c1ccncc1`, for which the outcome was inactive.

Turning to `CCc1ccc(O)cc1`, the call was inactive.

Consider `C=CC(C)(O)CCC=C(C)C` (stereo not given), for which the outcome was inactive.

In the case of `CC(=O)c1ccccn1`, the call was inactive.

As to `CC1(C)O[C@@H]2C[C@H]3[C@@H]4CCC5=CC(=O)C=C[C@]5(C)[C@@]4(F)[C@@H](O)C[C@]3(C)[C@]2(C(=O)CO)O1`, the compound was called inactive.

`CN1CCOCC1`: the compound was called inactive.

In the case of `O=C(O)CCCCCCCCC(=O)O`, the call was inactive.

With `c1ccc2[nH]cnc2c1`, the call was inactive.

As for `CCOC(=O)[C@@H](C)Oc1ccc(Oc2nc3ccc(Cl)cc3o2)cc1`, the outcome was inactive.

With `C[Si]1(C)O[Si](C)(C)O[Si](C)(C)O1`, the call was inactive.

`CCOc1ccc(NC(=O)CC(C)O)cc1` (stereo not given): the compound was classed as inactive.

In the case of `CC(C)=CCCC(C)CCOC=O` (stereo not given), the call was inactive.

With `O=CN1CCOCC1`, the result was inactive.

`Cc1ccc(S(N)(=O)=O)cc1`: the call was inactive.

Regarding `CSc1c(Cl)c(Cl)c(Cl)c(Cl)c1Cl`, the result was inactive.

Consider `COCCOCCOCCO`, for which the outcome was inactive.

With `COCCOC(=O)c1ccccc1C(=O)OCCOC`, the result was inactive.

With `CCCCCCC(CO)CCCC` (stereo not given), the result was inactive.

`CC1(C)CCC[C@]2(C)[C@H]3CCO[C@]3(C)CC[C@@H]12`: the outcome was inactive.

For `CC=Cc1ccc(OCC)c(O)c1`, the result was inactive.

In the case of `Cc1cc(S(=O)(=O)O)ccc1N=Nc1c(O)ccc2ccccc12`, the outcome was inactive.

Take `O=C(CC(=O)c1ccccc1)c1ccccc1`: the compound was classed as inactive.

For `Cc1c(Cl)cccc1[N+](=O)[O-]`, the outcome was inactive.

`CCC(C)c1cc([N+](=O)[O-])cc([N+](=O)[O-])c1OC(=O)OC(C)C` (stereo not given): the compound was called inactive.

As for `CC[N+](C)(CC)CC`, the compound was called inactive.

For the compound `CCOc1ccccc1O`, the call was inactive.

In the case of `c1ccc(Oc2ccccc2)cc1`, the call was inactive.

`O=Cc1ccccc1S(=O)(=O)O`: the call was inactive.

On to `NCc1ccco1`, for which the compound was classed as inactive.

Take `C=C(C)C(=O)OCCOC1CC2CC1C1C=CCC21` (stereo not given): the outcome was inactive.

Turning to `CC(=O)c1c(C)c([N+](=O)[O-])c(C(C)(C)C)c([N+](=O)[O-])c1C`, the result was inactive.

Turning to `ON=C1CCCCC1`, the call was inactive.

Regarding `Cc1[nH]c(=O)c(C#N)cc1-c1ccncc1`, the call was inactive.

As for `C/C=C(\C)C(=O)OCCc1ccccc1`, the compound was called inactive.

With `CCOC(=O)C1OC1c1ccccc1` (stereo not given), the call was inactive.

For the compound `C=C1CC[C@H](O)C/C1=C/C=C1\CCC[C@]2(C)[C@@H]([C@H](C)/C=C/[C@H](C)C(C)C)CC[C@@H]12`, the compound was classed as inactive.

Consider `CCC(=O)O[C@@H]1C[C@H]2CC[C@]1(C)C2(C)C`, for which the compound was classed as inactive.

Take `C=CC(=O)OCCC#N`: the compound was called inactive.
